Data on seven compounds can be found in PubChem BioAssay (NCI).

Assay in all cases: NCI-60 one-dose screen, 48 h (100 = growth as untreated, 0 = no growth, -100 = all killed)
Conditions in all cases: 10 µM unless noted

For assay [1], the system named is HCT-15 colon.
Assay [2] deals with HT29 colon.
For assay [3], the system named is SNB-75 CNS.
The subject of assay [4] is SNB-19 CNS.
Assay [5] relates to U251 CNS.
Assay [6] has as its system PC-3 prostate.
For assay [7], the system named is SK-MEL-5 melanoma.
The test system of assay [8] is UACC-62 melanoma.
For assay [9], the system named is LOX IMVI melanoma.
In assay [10] the test system is SK-MEL-28 melanoma.
Assay [11] relates to SK-MEL-2 melanoma.
Assay [12] concerns EKVX NSCLC.
Assay [13] relates to SN12C renal.
The test system of assay [14] is UO-31 renal.
Assay [15] concerns TK-10 renal.
Assay [16] relates to ACHN renal.
Assay [17] has as its system CAKI-1 renal.
For assay [18], the system named is A498 renal.
For assay [19], the system named is CCRF-CEM leukemia.
Assay [20] relates to MOLT-4 leukemia.

The panel holds about 83,000 compounds, 20% with a hit somewhere; the sample as a whole holds those more often.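 Method: cells in 96-well plates; compound added at one concentration; 48 h incubation; percent growth measured; values under 10 scored active.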 Unmarked numbers belong to inactive results. The source made the active and inactive calls.

As to `COc1ccc(-c2cc(-c3ccc(Cl)cc3)c(C#N)c(=O)n2CCCCC(=O)Nc2ccccc2N)cc1`, the growth was 19.3% in assay [1]; 21.1% in assay [2]; 22.5% in [3]; 69.9% in assay [4]; 55.1% in [5]; 50.1% in assay [6]. Also, the growth was -39.1% (active) in [7]; 23.7% in assay [8]; -60.9% (active) in assay [9]; 65.4% in assay [10]; 79.7% in assay [11]; 47.3% in assay [12]. Moreover, the growth was 42.3% in assay [13]; 33.4% in [14]; 102% in assay [15]; 51.6% in assay [16]; 1.45% (active) in assay [17]; 20.9% in [18]. In addition, the growth is 42.5% in assay [19] and 47.8% in assay [20].
Turning to `COCCNC(=O)c1ccc(-c2nc3ccc4[nH]ncc4c3c3c2CCCC3)cc1`, the growth in [1] was 19.3%; in assay [2], 44.5%; in [3] it was -6.65% (active); in assay [4], 67.7%; in assay [5], 43.4%; in [6], 34.8%. Also, the growth is 44.8% in assay [7]; 21.4% in assay [8]; 29.1% in [9]; 39.6% in assay [10]; 40.2% in assay [11]; 45.7% in assay [12]. For the same compound, the growth in [13] was 33%; in assay [14], 8.86% (active); in assay [15] it was 38.9%; in [16], 14.9%; in assay [17], -4.05% (active); in assay [18], -9.26% (active). For the same compound, the values for the growth in assay [19] and in assay [20] were 18.1% and 17.8%, respectively.
In the case of `Cc1ccc(C2=Nc3c(N)ncnc3NC(c3ccc4c(c3)OCO4)C2)cc1` (stereo not given), the growth was 34.6% in [1]; 14.1% in assay [2]; 53.5% in assay [3]; 73.2% in assay [4]; 46.9% in assay [5]; 62.5% in [6]. Moreover, the growth in assay [7] was 33.3%; in assay [8], 48.5%; in [9] it was 59.3%; in assay [10] it was 58%; in assay [11], 61.8%; in assay [12], 83.2%. Besides, the growth was 96.8% in assay [13]; 60.9% in assay [14]; 84.5% in [15]; 74.3% in assay [16]; 56.6% in [17]; 55.4% in assay [18]. In addition, the growth was -39.4% (active) in assay [19] and 49.3% in assay [20].
Take `CCOC(=O)CSc1ncnc2c1c(-c1ccccc1)c(-c1ccccc1)n2-c1ccc(C)cc1`: the growth is 106% in assay [1]; 63.9% in assay [2]; 87.8% in assay [3]; 63.4% in assay [4]; 49.1% in [5]; 51.9% in assay [6]. The growth is 44.9% in assay [7]; 57.1% in assay [8]; 78.4% in assay [9]; 87.6% in [10]; 82.4% in [11]; 43.9% in assay [12]. The growth was 64.3% in [13]; 73.4% in assay [14]; 78.5% in [15]; 90.7% in assay [16]; 75.6% in [17]; 75.2% in assay [18]. Also, the growth was 67% in assay [19] and 67.4% in assay [20].
Regarding `Cc1ccc2c(n1)C(=O)c1[nH]c3ccccc3c1C2=O`, the growth in assay [1] is 18.8%; in assay [2], 26.6%; in assay [3], -37.8% (active); in assay [4] it was 46.9%; in assay [5], 40.9%; in assay [6], 35.3%. Besides, the growth was -94% (active) in [7]; -64.2% (active) in assay [8]; 16.4% in [9]; 78.6% in assay [10]; 64.2% in assay [11]; 43.7% in [12]. Further, the growth was 36.5% in assay [13]; 50.5% in [14]; 115% in [15]; 49.2% in [16]; 56.4% in assay [17]; 69.2% in assay [18]. The growth was 55.9% in [19] and 35.1% in assay [20].
For the compound `CCOC(=O)c1c(C)c2c(n1C)CSc1cc(C(=O)c3ccccc3)c(=O)[nH]c1-2`, the growth was 105% [100 µM] in assay [1]; 108% [100 µM] in [2]; 89.5% [100 µM] in assay [3]; 102% [100 µM] in assay [4]; 97.8% [100 µM] in assay [5]; 82.5% [100 µM] in assay [6]. Besides, the growth in assay [7] is 85.8% [100 µM]; in [8], 78.5% [100 µM]; in assay [9], 91.1% [100 µM]; in assay [10], 105% [100 µM]; in assay [11], 122% [100 µM]; in assay [12], 71.8% [100 µM]. For the same compound, the growth was 103% [100 µM] in [13]; 84.7% [100 µM] in assay [14]; 103% [100 µM] in assay [15]; 84.9% [100 µM] in [16]; 66% [100 µM] in [17]; 87.7% [100 µM] in [18]. In addition, the growth is 106% [100 µM] in assay [19] and 87.3% [100 µM] in [20].
`O=C(Cn1c2c(c3ccccc31)CCCC2)Nc1ccc(-c2nc3ccccc3s2)cc1`: the growth in assay [1] was 101%; in assay [2], 107%; in assay [3], 106%; in [4], 100%; in [5], 96.9%; in assay [6], 94.7%. Moreover, the growth was 93.6% in assay [7]; 90.1% in assay [8]; 79.9% in assay [9]; 103% in assay [10]; 98.6% in assay [11]; 108% in assay [12]. Besides, the growth is 103% in [13]; 92.6% in [14]; 98.9% in assay [15]; 112% in [16]; 100% in assay [17]; 94% in assay [18]. In addition, the growth was 93.2% in [19] and 98.8% in assay [20].
